Several values for one entry are separate records, joined by “and”; a condition that tells them apart may be missing. Equal entries are not always repeated. This is part of a sample that, as a whole, favours compounds with a hit. Of some 83,000 tested, about 20% had one in any assay.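 The endpoint reported here, percent growth, reads 100 for growth as untreated, 0 for no net growth and -100 for all cells dead.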 Activity calls are given as the source filed them. The calls were made as follows: active = growth percent below 10; inactive = the rest.
System: MDA-MB-468 breast
Assay: NCI-60 one-dose screen, 48 h (100 = growth as untreated, 0 = no growth, -100 = all killed)
Settings: 10 µM unless noted

SMILES	growth
CC(C)(C)c1cc(-c2nc3ccc(N4CCN(S(C)(=O)=O)CC4)cc3[nH]2)cc(C(C)(C)C)c1O	96.1% (inactive)
CC(C)c1ccc(Cc2cnc(NC(=O)c3cc(Br)cs3)s2)cc1	-4.52% (active)
Cn1c2ccccc2c2c3c(c4c5ccc(Br)cc5oc4c21)C(=O)N(O)C3=O	46.2% (inactive)
NC1=NC2(CCCC2)N(c2ccc(S(=O)(=O)Nc3nccs3)cc2)C(N)=N1	90.7% (inactive)
COc1ccc(NC(=O)Nc2ccc(-c3cccnc3)cc2N2CCC(CO)CC2)cc1	42.5% (inactive)
CC(C)(C)CC(C)(C)NCc1cc(C(C)(C)C)cc(CNC(C)(C)CC(C)(C)C)c1O	36.2% (inactive)
N#CCNc1ccccc1N	108% (inactive)
OCc1ncc(-c2ccccc2)s1	104% (inactive)
COc1ccc(/C=C/C(=O)O)cc1OC	99.5% (inactive) and 102% (inactive)
COc1cc(-c2n/c(=C\c3c(O)[nH]c4cc(Cl)ccc34)cc3c2=Nc2ccccc2-3)cc(OC)c1OC	73.7% (inactive)
CCOc1ccc(/C=C(\C#N)c2cc3ccccc3[nH]2)cc1	33.4% (inactive)
COC(=O)[C@]12CC[C@@H](C)[C@H](C)[C@@H]1C1=CC[C@@H]3[C@@]4(C)CC(=O)[C@H](O)[C@@]5(C)COC(=C45)C[C@@]3(C)[C@]1(C)CC2	-83.9% (active)
COC(=O)Nc1nc2ccc(Sc3ccccc3)cc2[nH]1	-3.91% (active)
O=C(Nc1cc(Br)ccn1)c1cc2cc(Nc3nc(-c4ccccc4)nc4ccccc34)ccc2oc1=O	123% (inactive)
